Assay [1] deals with rat CYP2A2, Cyp2a2 (gene 24895) (UniProt P15149). The assay is described as follows: NVS_ADME_rCYP2A2: NovaScreen (NVS) CYP450-related Enzyme Activity (ADME) Assay for rat CYP2A2 (AID 2283116). In short, it runs like this:
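Cell-free recombinant rat CYP2A2 activity with fluorogenic substrate, fluorescence read 0.2 h after dosing. Chemicals screened at 10 uM in duplicate, hits then run in concentration-response up to 20 uM; signal loss versus acetonitrile baseline.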

Another assay relates to rat CYP3A1, gene 25642. Nature of the assay: NVS_ADME_rCYP3A1: NovaScreen (NVS) CYP450-related Enzyme Activity (ADME) Assay for rat CYP3A1 (AID 2283126). In short, it runs like this:
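Cell-free recombinant CYP assay with fluorescent substrate, read 0.5 h after dosing. Screened at 10 uM in duplicate, hits at up to 20 uM in concentration-response; loss of signal versus acetonitrile baseline.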

The target in assay [2] is rat CYP1A2, Cyp1a2 (gene 24297) (UniProt P04799). Nature of the assay: NVS_ADME_rCYP1A2: NovaScreen (NVS) CYP450-related Enzyme Activity (ADME) Assay for rat CYP1A2 (AID 2283115). An outline of the steps:
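Cell-free recombinant rat enzyme with fluorogenic substrate, read by fluorescence intensity 1 hour after dosing. Loss of signal versus acetonitrile negative control; primary screen at 10 uM in duplicate, actives followed in concentration series.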

Assay [3] concerns the target human Acetylcholinesterase (AChE), ACHE (gene 43) (UniProt P22303). Nature of the assay: NVS_ENZ_hAChE: NovaScreen (NVS) Enzymatic Assay for human Acetylcholinesterase (AChE) (AID 2283129). An outline of the steps: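 Cell-free colorimetric enzyme-activity assay; compounds read 0.33 hour after dosing, loss of signal vs DMSO baseline. Primary screen in duplicate at 25 uM single concentration, with active compounds retested in concentration series.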

The target in assay [4] is rat CYP3A2, Cyp3a2 (gene 266682) (UniProt P05183). Nature of the assay: NVS_ADME_rCYP3A2: NovaScreen (NVS) CYP450-related Enzyme Activity (ADME) Assay for rat CYP3A2 (AID 2283128). In short, it runs like this:
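Cell-free rat CYP3A2 enzyme assay with fluorescent substrate, read 0.5 h after dosing. Primary duplicate screen at 10 uM; actives run in concentration-response up to 20 uM, relative to acetonitrile baseline.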

Assay [5] deals with rat CYP2A1, Cyp2a1 (gene 24894) (UniProt P11711). The assay is described as follows: NVS_ADME_rCYP2A1: NovaScreen (NVS) CYP450-related Enzyme Activity (ADME) Assay for rat CYP2A1 (AID 2283114; active = hit-call score of the fitted dose curve at least 0.9, where 1 is the maximum; inactive = score below 0.9). In short, it runs like this:
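Recombinant rat CYP2A1, cell-free, fluorogenic substrate turnover read by fluorescence intensity 0.75 h after dosing. Primary screen at 10 uM in duplicate; actives rerun as concentration-response up to 20 uM; loss of signal versus acetonitrile control.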

Assay [6] concerns the target rat CYP2C11, Cyp2c11 (gene 29277) (UniProt P08683). Nature of the assay: NVS_ADME_rCYP2C11: NovaScreen (NVS) CYP450-related Enzyme Activity (ADME) Assay for rat CYP2C11 (AID 2283118). An outline of the steps:
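Cell-free recombinant rat enzyme with fluorescent substrate; readout 0.33 h after dosing, loss of signal versus acetonitrile control. Initial duplicate single-point at 10 uM; actives rerun in concentration series.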

In assay [7] the target is rat CYP2C12, Cyp2c12 (gene 25011) (UniProt P11510). The assay is described as follows: NVS_ADME_rCYP2C12: NovaScreen (NVS) CYP450-related Enzyme Activity (ADME) Assay for rat CYP2C12 (AID 2283119). An outline of the steps: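 Cell-free recombinant rat CYP2C12 activity read by fluorescence 0.5 h after dosing; loss of signal versus acetonitrile control. Primary screen in duplicate at 10 uM; actives then run in concentration-response format.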

Another assay relates to rat CYP2C6, gene 293989. The assay is described as follows: NVS_ADME_rCYP2C6: NovaScreen (NVS) CYP450-related Enzyme Activity (ADME) Assay for rat CYP2C6 (AID 2283120). An outline of the steps: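 Cell-free recombinant rat CYP2C6 with fluorogenic substrate, read by fluorescence 1 h after dosing; acetonitrile as negative control. Primary screen at 10 uM in duplicate, actives then in concentration-response up to 20 uM.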

Assay [8] has as its target human Acid Phosphatase 1 (ACP1), ACP1 (gene 52) (UniProt P24666). The assay is described as follows: NVS_ENZ_hACP1: NovaScreen (NVS) Enzymatic Assay for human Acid Phosphatase 1 (ACP1) (AID 2283136). An outline of the steps:
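Recombinant enzyme expressed in Sf9 cells, tested cell-free; activity read by fluorescence with electrophoretic mobility shift separation of substrate and product, 1.5 h after dosing. Primary screen in duplicate at 25 uM, actives then run in concentration series; loss of signal versus DMSO.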

The target in assay [9] is human AKT serine/threonine Kinase 1 (AKT1), AKT1 (gene 207) (UniProt P31749). The assay is described as follows: NVS_ENZ_hAKT1: NovaScreen (NVS) Enzymatic Assay for human AKT serine/threonine Kinase 1 (AKT1) (AID 2283138). An outline of the steps:
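Signal loss relative to DMSO, measured by fluorescence after electrophoretic separation of substrate and product, indicates inhibition of recombinant enzyme. Readings at 1 h; screening at 25 uM, follow-up curves up to 50 uM.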

Assay [10] addresses human Beta-secretase (BACE), BACE1 (gene 23621) (UniProt P56817). Nature of the assay: NVS_ENZ_hBACE: NovaScreen (NVS) Enzymatic Assay for human Beta-secretase (BACE) (AID 2283140).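 Also: hits are inhibitors that reduce fluorescent substrate signal versus DMSO.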 An outline of the steps: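 Recombinant BACE1 (SF9 extract) incubated with compound and fluorescent substrate, 1 h. Plates carried positive and DMSO negative controls. Initial single dose 25 uM, duplicate; confirmation by concentration series.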

The target in assay [11] is rat CYP2D1, Cyp2d1 (gene 266684) (UniProt P10633). Nature of the assay: NVS_ADME_rCYP2D1: NovaScreen (NVS) CYP450-related Enzyme Activity (ADME) Assay for rat CYP2D1 (AID 2283122). An outline of the steps: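 Cell-free fluorescence enzyme-activity assay on extracted rat CYP2D1 protein, read 0.75 h after dosing. Primary screen in duplicate at 10 uM; qualifying chemicals then run in concentration-response to 20 uM max, loss-of-signal versus acetonitrile baseline.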

The target in another assay is Caspase-3 (Homo sapiens) (UniProt P42574). Nature of the assay: NVS_ENZ_hCASP3: NovaScreen (NVS) Enzymatic Assay for human Caspase 3 (CASP3) (AID 2283139). In short, it runs like this:
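Recombinant human caspase-3 from E. coli with a fluorogenic substrate, read by fluorescence 1 h after dosing. Primary screen in duplicate at 25 uM. Actives (for example ≥30% inhibition) rerun as concentration-response up to 50 uM.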

Assay [12] addresses rat CYP2C13, Cyp2c13 (gene 171521) (UniProt P20814). Nature of the assay: NVS_ADME_rCYP2C13: NovaScreen (NVS) CYP450-related Enzyme Activity (ADME) Assay for rat CYP2C13 (AID 2283121). An outline of the steps: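 Recombinant rat CYP2C13 with fluorogenic substrate, 0.75 h cell-free incubation; primary screen in duplicate at 10 uM, actives followed in concentration series. Fluorescence loss relative to acetonitrile control indicates inhibition.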

The target in another assay is Caspase-1 (Homo sapiens) (UniProt P29466). Nature of the assay: NVS_ENZ_hCASP1: NovaScreen (NVS) Enzymatic Assay for human Caspase 1 (CASP1) (AID 2283132). In short, it runs like this: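 Cell-free enzymatic assay with E. coli-expressed recombinant protein; fluorescence intensity read 1 hour after dosing. Single-concentration duplicate screen at 25 uM, then concentration-response up to 50 uM; activity fitted relative to DMSO, loss of signal meaning inhibition.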

Assay [13] concerns the target human Caspase 2 (CASP2), CASP2 (gene 835) (UniProt P42575). The assay is described as follows: NVS_ENZ_hCASP2: NovaScreen (NVS) Enzymatic Assay for human Caspase 2 (CASP2) (AID 2283135). An outline of the steps: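 E. coli-expressed enzyme in a cell-free protease assay, fluorescence read 1 h after dosing. Compounds at 25 uM in duplicate, with concentration-response up to 50 uM for hits; loss of signal against DMSO baseline.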

Assay [14] addresses human Caspase 5 (CASP5), CASP5 (gene 838) (UniProt P51878). The assay is described as follows: NVS_ENZ_hCASP5: NovaScreen (NVS) Enzymatic Assay for human Caspase 5 (CASP5) (AID 2283137). In short, it runs like this:
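Cell-free protease assay with bacterially expressed CASP5 and a fluorescent substrate, measured at 2 h. Values fitted relative to DMSO as baseline, from concentration-response series topping at 50 uM.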

The target in assay [15] is human AKT serine/threonine Kinase 2 (AKT2), AKT2 (gene 208) (UniProt P31751). The assay is described as follows: NVS_ENZ_hAKT2: NovaScreen (NVS) Enzymatic Assay for human AKT serine/threonine Kinase 2 (AKT2) (AID 2283141). In short, it runs like this: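 Cell-free fluorescence/electrophoretic mobility shift readout of recombinant human AKT2 activity, 1 h after chemical dosing. Duplicate primary screen at 25 uM, then singleton concentration-response up to 50 uM; loss of signal versus DMSO baseline.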

Several values for one entry are separate records, joined by “and”; a condition that tells them apart may be missing. Equal values may be shown once. Inconclusive results are not listed. Activity calls are given as the source filed them. The calls were made as follows, unless noted: active = hit-call score of the fitted dose curve at least 0.9, where 1 is the maximum; inconclusive = response in the unintended direction; inactive = score below 0.9.

Broadly, the AC50 is the midpoint of the concentration-response curve, whichever way the signal moves.

Chain of rat CYP2A2, Cyp2a2 (gene 24895) (P15149 whole entry, looked up): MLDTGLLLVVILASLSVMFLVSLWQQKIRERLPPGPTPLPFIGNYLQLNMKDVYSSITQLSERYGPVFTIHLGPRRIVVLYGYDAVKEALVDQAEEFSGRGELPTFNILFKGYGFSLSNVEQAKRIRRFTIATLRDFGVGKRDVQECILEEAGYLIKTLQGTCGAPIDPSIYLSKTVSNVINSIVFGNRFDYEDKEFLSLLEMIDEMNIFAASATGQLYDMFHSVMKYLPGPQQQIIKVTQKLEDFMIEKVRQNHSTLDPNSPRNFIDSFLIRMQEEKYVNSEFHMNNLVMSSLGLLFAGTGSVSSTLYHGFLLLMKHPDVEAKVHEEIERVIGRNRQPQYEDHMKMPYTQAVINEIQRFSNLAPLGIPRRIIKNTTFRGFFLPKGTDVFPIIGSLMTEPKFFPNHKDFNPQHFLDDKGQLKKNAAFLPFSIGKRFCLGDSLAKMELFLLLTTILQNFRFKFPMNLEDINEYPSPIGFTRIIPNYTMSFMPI
Chain of human Beta-secretase (BACE), BACE1 (gene 23621) (P56817 whole entry, looked up): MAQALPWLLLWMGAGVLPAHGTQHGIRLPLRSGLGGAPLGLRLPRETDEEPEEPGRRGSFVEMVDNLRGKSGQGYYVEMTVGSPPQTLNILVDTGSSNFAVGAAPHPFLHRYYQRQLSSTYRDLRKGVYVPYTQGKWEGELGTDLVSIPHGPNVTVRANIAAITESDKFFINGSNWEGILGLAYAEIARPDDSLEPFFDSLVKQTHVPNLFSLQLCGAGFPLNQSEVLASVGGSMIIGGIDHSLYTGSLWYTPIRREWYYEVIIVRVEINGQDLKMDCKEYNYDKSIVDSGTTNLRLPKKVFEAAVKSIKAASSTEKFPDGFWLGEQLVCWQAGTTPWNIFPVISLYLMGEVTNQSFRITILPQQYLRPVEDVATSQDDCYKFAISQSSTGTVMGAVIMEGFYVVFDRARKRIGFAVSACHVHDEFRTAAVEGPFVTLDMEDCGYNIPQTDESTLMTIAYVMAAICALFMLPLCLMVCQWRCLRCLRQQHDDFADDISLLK
Chain of human Acid Phosphatase 1 (ACP1), ACP1 (gene 52) (P24666 whole entry, looked up): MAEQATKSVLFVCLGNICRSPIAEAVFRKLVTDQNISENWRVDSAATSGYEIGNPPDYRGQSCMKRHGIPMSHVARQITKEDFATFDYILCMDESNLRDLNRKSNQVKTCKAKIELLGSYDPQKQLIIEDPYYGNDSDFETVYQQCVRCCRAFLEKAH
Chain of rat CYP3A2, Cyp3a2 (gene 266682) (P05183 whole entry, looked up): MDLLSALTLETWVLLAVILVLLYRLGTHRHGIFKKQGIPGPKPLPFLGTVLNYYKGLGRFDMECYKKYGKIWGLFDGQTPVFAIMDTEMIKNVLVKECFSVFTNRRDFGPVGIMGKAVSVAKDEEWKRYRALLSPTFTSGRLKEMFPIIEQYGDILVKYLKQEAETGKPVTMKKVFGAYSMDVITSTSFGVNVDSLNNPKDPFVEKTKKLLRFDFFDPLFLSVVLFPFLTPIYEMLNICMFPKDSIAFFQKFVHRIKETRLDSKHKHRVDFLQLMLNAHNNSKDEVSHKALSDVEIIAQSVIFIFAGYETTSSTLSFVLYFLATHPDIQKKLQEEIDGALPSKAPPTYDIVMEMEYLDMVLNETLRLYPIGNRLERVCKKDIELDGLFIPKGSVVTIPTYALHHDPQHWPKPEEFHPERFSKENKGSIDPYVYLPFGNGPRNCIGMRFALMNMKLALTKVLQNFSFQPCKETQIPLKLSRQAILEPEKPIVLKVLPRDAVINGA
Chain of rat CYP2A1, Cyp2a1 (gene 24894) (P11711 whole entry, looked up): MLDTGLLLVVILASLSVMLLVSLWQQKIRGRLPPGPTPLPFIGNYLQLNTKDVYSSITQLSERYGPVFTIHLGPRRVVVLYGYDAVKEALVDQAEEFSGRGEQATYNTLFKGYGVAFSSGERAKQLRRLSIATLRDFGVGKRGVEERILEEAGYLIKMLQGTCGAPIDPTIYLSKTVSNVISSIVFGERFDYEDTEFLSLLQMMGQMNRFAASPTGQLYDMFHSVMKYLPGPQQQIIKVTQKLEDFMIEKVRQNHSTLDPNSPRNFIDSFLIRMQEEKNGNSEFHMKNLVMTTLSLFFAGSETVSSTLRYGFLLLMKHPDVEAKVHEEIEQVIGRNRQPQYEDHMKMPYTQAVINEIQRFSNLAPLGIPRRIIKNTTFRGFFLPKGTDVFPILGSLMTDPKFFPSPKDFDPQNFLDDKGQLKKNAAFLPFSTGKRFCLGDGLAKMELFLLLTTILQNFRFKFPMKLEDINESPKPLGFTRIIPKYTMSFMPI
Chain of rat CYP1A2, Cyp1a2 (gene 24297) (P04799 whole entry, looked up): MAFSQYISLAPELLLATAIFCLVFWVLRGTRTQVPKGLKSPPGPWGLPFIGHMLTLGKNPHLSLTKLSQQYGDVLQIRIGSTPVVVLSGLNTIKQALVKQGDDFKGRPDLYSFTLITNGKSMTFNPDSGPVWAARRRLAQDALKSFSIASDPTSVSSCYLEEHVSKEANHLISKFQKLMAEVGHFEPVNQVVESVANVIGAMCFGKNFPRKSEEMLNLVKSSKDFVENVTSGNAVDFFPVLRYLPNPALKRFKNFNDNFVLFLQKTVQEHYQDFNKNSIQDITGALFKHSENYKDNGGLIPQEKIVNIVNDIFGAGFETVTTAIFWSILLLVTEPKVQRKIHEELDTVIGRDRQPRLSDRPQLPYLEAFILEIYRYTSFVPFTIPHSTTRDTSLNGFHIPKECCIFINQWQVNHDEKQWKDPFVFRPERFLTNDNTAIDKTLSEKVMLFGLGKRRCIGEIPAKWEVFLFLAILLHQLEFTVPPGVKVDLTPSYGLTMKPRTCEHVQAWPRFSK
Chain of rat CYP2D1, Cyp2d1 (gene 266684) (P10633 whole entry, looked up): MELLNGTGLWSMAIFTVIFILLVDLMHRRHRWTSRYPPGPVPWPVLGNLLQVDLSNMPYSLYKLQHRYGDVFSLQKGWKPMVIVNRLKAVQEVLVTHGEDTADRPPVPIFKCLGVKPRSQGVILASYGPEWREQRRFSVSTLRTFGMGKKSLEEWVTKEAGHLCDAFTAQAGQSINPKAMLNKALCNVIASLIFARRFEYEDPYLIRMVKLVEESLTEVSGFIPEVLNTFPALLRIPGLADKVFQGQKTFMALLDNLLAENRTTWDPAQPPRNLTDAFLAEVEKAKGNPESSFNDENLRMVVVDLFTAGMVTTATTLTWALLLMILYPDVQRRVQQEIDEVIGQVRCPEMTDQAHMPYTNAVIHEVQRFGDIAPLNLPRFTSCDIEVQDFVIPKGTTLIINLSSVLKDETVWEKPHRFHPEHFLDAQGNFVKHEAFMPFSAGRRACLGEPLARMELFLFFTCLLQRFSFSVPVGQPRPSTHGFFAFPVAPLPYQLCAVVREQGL
Chain of human Acetylcholinesterase (AChE), ACHE (gene 43) (P22303 whole entry, looked up): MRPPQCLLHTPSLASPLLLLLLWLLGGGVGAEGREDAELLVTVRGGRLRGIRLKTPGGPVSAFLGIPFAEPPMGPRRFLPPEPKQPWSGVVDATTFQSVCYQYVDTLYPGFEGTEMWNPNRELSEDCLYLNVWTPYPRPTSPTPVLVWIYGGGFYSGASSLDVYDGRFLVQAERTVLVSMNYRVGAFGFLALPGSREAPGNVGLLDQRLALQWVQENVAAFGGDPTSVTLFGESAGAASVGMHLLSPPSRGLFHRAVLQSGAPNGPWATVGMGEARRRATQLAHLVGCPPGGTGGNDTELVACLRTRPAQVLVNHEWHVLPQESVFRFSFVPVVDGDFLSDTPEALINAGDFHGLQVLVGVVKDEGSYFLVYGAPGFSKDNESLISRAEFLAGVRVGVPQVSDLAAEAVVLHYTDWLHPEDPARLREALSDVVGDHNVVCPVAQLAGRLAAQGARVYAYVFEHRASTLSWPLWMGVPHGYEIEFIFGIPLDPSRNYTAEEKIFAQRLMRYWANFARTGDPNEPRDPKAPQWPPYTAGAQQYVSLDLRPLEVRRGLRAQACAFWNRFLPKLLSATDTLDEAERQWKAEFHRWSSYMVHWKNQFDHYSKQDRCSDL
Chain of human AKT serine/threonine Kinase 1 (AKT1), AKT1 (gene 207) (P31749 whole entry, looked up): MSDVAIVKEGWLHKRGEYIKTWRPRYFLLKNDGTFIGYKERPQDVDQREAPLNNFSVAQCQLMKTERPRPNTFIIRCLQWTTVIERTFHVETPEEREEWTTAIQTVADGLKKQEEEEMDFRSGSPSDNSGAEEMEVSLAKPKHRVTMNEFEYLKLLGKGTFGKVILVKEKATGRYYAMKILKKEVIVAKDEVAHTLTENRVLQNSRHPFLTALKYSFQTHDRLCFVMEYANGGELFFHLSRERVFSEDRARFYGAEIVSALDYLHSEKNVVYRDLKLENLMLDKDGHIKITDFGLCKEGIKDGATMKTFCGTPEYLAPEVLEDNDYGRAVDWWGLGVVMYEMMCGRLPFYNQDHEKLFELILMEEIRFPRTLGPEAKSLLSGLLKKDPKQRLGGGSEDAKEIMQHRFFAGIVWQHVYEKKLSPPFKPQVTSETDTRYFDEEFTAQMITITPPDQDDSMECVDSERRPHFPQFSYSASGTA
Chain of rat CYP2C13, Cyp2c13 (gene 171521) (P20814 whole entry, looked up): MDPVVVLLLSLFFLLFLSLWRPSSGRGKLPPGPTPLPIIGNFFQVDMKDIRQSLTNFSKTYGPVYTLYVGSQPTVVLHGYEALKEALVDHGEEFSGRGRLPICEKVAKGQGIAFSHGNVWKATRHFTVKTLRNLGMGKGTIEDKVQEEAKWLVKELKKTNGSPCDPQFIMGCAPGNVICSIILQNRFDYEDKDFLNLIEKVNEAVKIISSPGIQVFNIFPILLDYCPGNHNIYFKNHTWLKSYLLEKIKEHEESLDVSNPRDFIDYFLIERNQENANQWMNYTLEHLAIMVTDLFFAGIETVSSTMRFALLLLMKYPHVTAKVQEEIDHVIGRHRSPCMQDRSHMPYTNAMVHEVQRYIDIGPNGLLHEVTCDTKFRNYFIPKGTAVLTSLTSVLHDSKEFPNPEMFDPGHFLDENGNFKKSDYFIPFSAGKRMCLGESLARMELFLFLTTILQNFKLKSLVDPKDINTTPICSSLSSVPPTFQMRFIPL

For the compound `CCCCNC(=O)OCC#CI`, the AC50 was 5.3 µM (active) and 5.4 µM (active) in assay [1]; 1.46 µM (active) and 4.29 µM (active) in the assay with rat CYP3A1, gene 25642.

Take `COP(=S)(OC)Oc1nc(Cl)c(Cl)cc1Cl`: the outcome in assay [2] was “inactive”; with rat CYP3A1, gene 25642, “inactive”; in assay [3] it was “inactive”.

For `CCON=C(CC)C1=C(O)CC(c2c(C)cc(C)cc2C)CC1=O` (centres undefined), the AC50 in the assay with rat CYP3A1, gene 25642 was 4.22 µM (active); in assay [4], 3 µM (active).

`CCCN(CCC)c1c([N+](=O)[O-])cc(S(N)(=O)=O)cc1[N+](=O)[O-]`: the AC50 was 2.62 µM (active) in assay [5]; 3.08 µM (active) in [7]; 7.63 µM (active) in the assay with rat CYP2C6, gene 293989; 1.24 µM (active) with rat CYP3A1, gene 25642; 2.67 µM (active) in assay [4]. Besides, the compound was classed as inactive in [6], in [8] and in [9].

With `C=CCC1=C(C)C(OC(=O)C2C(C=C(C)C)C2(C)C)CC1=O` (centres undefined), the AC50 in assay [4] is 6.87 µM (active). In addition, the compound was called inactive in [10].

For `C=CCC1=C(C)[C@@H](OC(=O)[C@@H]2[C@@H](C=C(C)C)C2(C)C)CC1=O`, the AC50 in assay [11] is 1.05 µM (active); in [4], 7.55 µM (active). Besides, the compound was classed as inactive in assay [8].

Regarding `CC(Oc1ccc(Cl)cc1Cl)C(=O)O` (centres undefined), the call with Caspase-3 (Homo sapiens) was inactive.

As for `CNC(=S)S`, the outcome in assay [12] is “inactive”; in the assay on rat CYP3A1, gene 25642, “inactive”; in the assay with Caspase-1 (Homo sapiens), “inactive”; in assay [13], “inactive”; in assay [14], “inactive”; in assay [10] it was “inactive”. The result in assay [15] was inactive. Further, the AC50 was 39.9 µM (active) in [3] and 9.04 µM (active) in [8].

Consider `C#CCOS(=O)OC1CCCCC1Oc1ccc(C(C)(C)C)cc1` (centres undefined), for which the compound was classed as inactive in the assay with Caspase-3 (Homo sapiens). For the same compound, in assay [10], the AC50 was 14.8 µM (active).

For `CCOP(=S)(OCC)SCn1c(=O)oc2cc(Cl)ccc21`, the half-maximal activity concentration (AC50) was 3.22 µM (active) in [5]; 10 µM (active) in [1]; 0.993 µM (active) in [6]; 2.17 µM (active) in assay [7]; 0.336 µM (active) in the assay with rat CYP2C6, gene 293989; 2.09 µM (active) in [12]. In addition, the AC50 in assay [11] was 7.17 µM (active); in the assay with rat CYP3A1, gene 25642 it was 1.16 µM (active); in assay [4], 0.518 µM (active); in assay [10], 14.4 µM (active). Further, the outcome in assay [2] and in assay [9] was inactive.

The values above are taken from PubChem BioAssay (EPA / NIEHS).
